This experiment concerns PRMT1 (protein arginine N-methyltransferase 1). As to the kind of experiment: PRMT1 binders on small-molecule microarrays, primary screen, biochemical, small-molecule microarray, 635 nm fluorescence (AID 1088). Particulars: small-molecule microarray binding, higher = more signal.
For the compound `COc1cc2c(cc1O)C(C)N(Cc1ccc([N+](=O)[O-])o1)CC2` (stereo unspecified), the composite z-score worked out at 1.56.
For the compound `COCCOC(=O)N1C(=O)[C@@]2(c3cc(C#Cc4ccc(OC)cc4)ccc31)[C@H](c1ccc(O)cc1)N1[C@H](c3ccccc3)[C@H](c3ccccc3)OC(=O)[C@H]1[C@@H]2C(=O)N1CCCCCCC1`, the composite z-score was 0.632.
Then `COc1ccc([Si](C)(C)[C@@H]2[C@@H](CC(=O)N(CCO)Cc3ccccc3)O[C@]3(C(=O)N(Cc4cccc(N5C(=O)c6cccc7cccc5c67)c4)c4ccccc43)[C@H]2C)cc1`, with 0.737.
`Cc1ccc(S[C@]2(C(=O)O)CC(=O)N(Cc3ccccc3Cl)[C@@H]2c2ccc(CO)cc2I)cc1` registered a composite z-score of 0.765.
The result for `COC(=O)C1=CC(CCCO)=CC(C2CC2)N(C)C=C1C(=O)OC` (stereo unspecified) reads 0.723.
Then `COCCOC(=O)N1C(=O)[C@@]2(c3cc(C#CCC(C(=O)OC)C(=O)OC)ccc31)[C@H](C(=O)N1CCc3cc(OC)c(OC)cc3C1)[C@H]1C(=O)O[C@H](c3ccccc3)[C@H](c3ccccc3)N1[C@@H]2c1ccc(OCCO)cc1`, with 1.54; and `COc1ccc([Si](C)(C)[C@H]2[C@H](CCO)O[C@@]3(C(=O)N(Cc4cccc(N5C(=O)COc6ccccc65)c4)c4ccccc43)[C@@H]2C)cc1`, with 0.911; and `CN(C)CCCNC(=O)[C@@]1(C)c2ccccc2C(=O)N(Cc2ccccc2)[C@H]1c1ccc(CO)cc1`, with 0.988.
The result for `COC(=O)c1c2oc(c1C(=O)OC)C(=O)N(Cc1ccccc1)Cc1cn(nn1)C[C@H](Cc1ccccc1)NC(=O)N[C@H](CO)CC2` reads 0.707.
`[N-]=[N+]=NCc1ccccc1[C@H]1OC(c2ccc(OCCCO)cc2)=N[C@@]1(CCS(=O)(=O)c1ccccc1)C(=O)N1CCCCC1` returned a composite z-score of 1.55.
`O=C(CS)NCCCCCNC(=O)[C@@H]1C[C@@H]2C(=O)N3CCC[C@H]3C(=O)N2[C@@H]1c1cccc(OCCO)c1` returned a composite z-score of 1.07.
`COCCOC(=O)N1C(=O)[C@@]2(c3cc(C#CCCO)ccc31)[C@H](C(=O)Nc1nc3ccccc3s1)[C@H]1C(=O)O[C@H](c3ccccc3)[C@H](c3ccccc3)N1[C@@H]2c1ccccc1OCCO` registered a composite z-score of 1.54.
In turn, `C[C@@H]1NC(=O)[C@@]23C(=O)N[C@@H](Cc4ccccc4)C2[C@H](C)[C@@]2(C)O[C@H]2C3/C=C/C/C=C\CNC(=O)[C@@H]2CCCN2C1=O` (stereo partly specified) had a composite z-score of -0.422.
The result for `CCC[C@@H]1C[C@@]1(CCC)[C@@H](NC(=O)OCc1ccccc1)c1ccc(-c2ccccc2)cc1` reads -0.936.
`CC[C@H]1C2=C3C(CC[C@H]4C(OCc5ccc(F)cc5C(F)(F)F)OC[C@](C)([C@@H]34)N(C(=O)OC(C)(C)C)C2)C(COC)C1COC` (stereo partly specified) returned a composite z-score of -0.728.
The result for `CC(C)(C)OC(=O)CC[C@@]1(C(=O)NCc2ccccc2)N=C(c2ccc(OCCCO)cc2)O[C@@H]1c1ccccc1N=[N+]=[N-]` reads 1.56; that for `CCC(CC)C(O)C1C=CC2C(=O)N(c3ccccc3)C(=O)C2N1Nc1ccc(C(C)C)cc1` (stereo unspecified), 1.43; that for `C[C@H]1NC(=O)[C@@]23C(=O)N[C@@H](Cc4ccccc4)C2[C@H](C)[C@@]2(C)O[C@H]2C3/C=C/C/C=C\CNC(=O)[C@H](Cc2ccccc2)NC1=O` (stereo partly specified), 0.44.
The result for `COCCOC(=O)N1C(=O)[C@@]2(c3cc(C#CC4=CCCCC4)ccc31)[C@H](C(N)=O)[C@H]1C(=O)O[C@H](c3ccccc3)[C@H](c3ccccc3)N1[C@@H]2c1ccccc1OCCO` reads 1.54; that for `CCOC(=O)C[C@H]1[C@H](OC(=O)c2cc3ccccc3oc2=O)[C@@H](NC(=O)c2ccc(-c3ccccc3)cc2)c2cc(OCCCO)ccc2N1C(=O)c1ccc2ccccc2n1`, 1.25; that for `COC(=O)[C@@]1(Cc2ccc(F)cc2)[C@H]2c3cc(C(=O)N(C)C)n(Cc4cc(F)cc5c4OCOC5)c3C[C@H]2CN1C(=O)c1ccccc1`, 1.17.
Then `COC(=O)[C@@]1(Cc2ccccc2)[C@@H]2C(=CC(=O)[C@H]2CC(=O)C(=O)N(C)C)CN1C(=O)c1ccccc1`, with 0.777; and `CN1C(=O)C2C=CC(C(O)c3ccc(F)cc3)N(Nc3ccccc3)C2C1=O` (stereo unspecified), with 0.225.
As for `CCCC[C@@H]1C[C@H]1[C@@H](NC(=O)c1ccccc1)c1ccc(C(F)(F)F)cc1`, the composite z-score is -0.914.
`COc1ccc([Si](C)(C)[C@H]2[C@H](CCn3cc([C@H](O)c4ccccc4)nn3)O[C@@]3(C(=O)N(Cc4ccc(N5C(=O)c6cccc7cccc5c67)cc4)c4ccccc43)[C@@H]2C)cc1` returned a composite z-score of 0.643.
The result for `C[N+](C)(C)CCCC[C@@H]1NC(=O)[C@H]2C[C@@H](C(=O)NCCCCCCN)[C@@H](c3ccc(O)cc3)N2C1=O` reads 1.26.
